What all share (test): DAPPL (digital affinity profiling via proximity ligation, sequencing); 10 mM Tris-HCl pH 7.5, 50 mM NaCl, 1 mM DTT, 4% glycerol, room temperature, 30 min; GST-TFs on glutathione beads, 16-mer random dsDNA library, 0.1% formaldehyde crosslink after washing; high values mean tight binding
Holding throughout (details): protein: recombinant; tags: N-terminal GST; dsDNA, one strand shown

The target in one assay is T1, ELK1 (Homo sapiens, UniProt P19419 1-428).
T1 sequence: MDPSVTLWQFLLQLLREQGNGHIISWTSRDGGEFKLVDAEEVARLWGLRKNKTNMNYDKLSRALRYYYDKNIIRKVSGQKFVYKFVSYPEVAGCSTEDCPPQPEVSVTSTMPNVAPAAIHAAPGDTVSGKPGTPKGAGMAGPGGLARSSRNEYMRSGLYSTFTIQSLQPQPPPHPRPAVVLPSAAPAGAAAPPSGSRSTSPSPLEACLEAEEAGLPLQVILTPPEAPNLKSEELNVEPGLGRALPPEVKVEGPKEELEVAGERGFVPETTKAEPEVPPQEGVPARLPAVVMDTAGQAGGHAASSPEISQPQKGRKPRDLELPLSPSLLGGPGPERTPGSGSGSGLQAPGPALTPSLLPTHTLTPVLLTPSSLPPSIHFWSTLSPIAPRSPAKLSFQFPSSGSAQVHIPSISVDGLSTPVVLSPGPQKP
In short, it runs like this:
(§1)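 GST fusions of human transcription factors were expressed in yeast and captured with glutathione beads. Once given DNA barcodes and pooled alongside a tag-only sample, they were incubated for 30 min at room temperature with 200 nmole of a random double-stranded 16-mer DNA library in Tris/NaCl/DTT/glycerol buffer, then washed, crosslinked (0.1% formaldehyde), proximity-ligated, PCR-amplified and sequenced on an Illumina NextSeq500. The binding signal of each hexamer is its read frequency for a factor divided by its frequency for the tag-only sample.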

A further assay addresses T2, GABPA (Homo sapiens, UniProt Q06546 1-454).
T2 sequence: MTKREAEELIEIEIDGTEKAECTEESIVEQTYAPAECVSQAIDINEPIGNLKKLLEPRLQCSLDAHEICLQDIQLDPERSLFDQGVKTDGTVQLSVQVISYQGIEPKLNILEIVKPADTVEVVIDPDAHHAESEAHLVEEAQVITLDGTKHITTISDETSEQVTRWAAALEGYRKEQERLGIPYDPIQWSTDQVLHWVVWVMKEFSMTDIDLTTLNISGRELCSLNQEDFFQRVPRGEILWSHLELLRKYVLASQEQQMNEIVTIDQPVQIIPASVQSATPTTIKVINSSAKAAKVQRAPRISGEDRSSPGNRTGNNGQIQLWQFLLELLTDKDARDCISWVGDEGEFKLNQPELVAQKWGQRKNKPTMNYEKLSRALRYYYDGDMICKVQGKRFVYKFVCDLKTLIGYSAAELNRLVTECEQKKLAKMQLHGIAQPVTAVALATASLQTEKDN
The method, boiled down: as §1

Another assay deals with T3, ERG (Homo sapiens, UniProt P11308 1-479).
T3 sequence: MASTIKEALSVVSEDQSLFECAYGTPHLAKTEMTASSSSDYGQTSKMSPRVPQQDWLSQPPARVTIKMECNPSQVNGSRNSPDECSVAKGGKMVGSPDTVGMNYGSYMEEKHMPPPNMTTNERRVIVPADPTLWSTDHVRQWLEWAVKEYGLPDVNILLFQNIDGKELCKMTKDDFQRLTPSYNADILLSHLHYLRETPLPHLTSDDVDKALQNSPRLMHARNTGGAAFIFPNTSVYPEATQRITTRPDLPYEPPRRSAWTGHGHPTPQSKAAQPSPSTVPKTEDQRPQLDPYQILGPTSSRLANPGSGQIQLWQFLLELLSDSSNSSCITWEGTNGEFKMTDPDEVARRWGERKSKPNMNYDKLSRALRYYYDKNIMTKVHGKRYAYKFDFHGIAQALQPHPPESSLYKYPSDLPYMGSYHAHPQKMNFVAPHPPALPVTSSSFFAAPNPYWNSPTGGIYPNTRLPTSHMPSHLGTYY
In short, it runs like this:
as §1

The target of another assay is ELF1 (Homo sapiens, UniProt P32519 1-619). In short, it runs like this:
as §1

The target in a further assay is T4, EHF (Homo sapiens, UniProt Q9NZC4 1-300).
T4 sequence: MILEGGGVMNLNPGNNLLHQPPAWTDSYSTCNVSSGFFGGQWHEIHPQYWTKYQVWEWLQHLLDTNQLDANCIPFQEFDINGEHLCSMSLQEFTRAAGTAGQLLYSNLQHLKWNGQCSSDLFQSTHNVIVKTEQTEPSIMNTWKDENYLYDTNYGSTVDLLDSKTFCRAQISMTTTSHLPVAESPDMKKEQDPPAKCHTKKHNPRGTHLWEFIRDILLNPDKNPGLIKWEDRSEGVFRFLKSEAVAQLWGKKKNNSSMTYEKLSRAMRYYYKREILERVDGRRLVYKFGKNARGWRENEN
In short, it runs like this:
as §1

The target in another assay is T5, FEV (Homo sapiens, UniProt Q99581 1-238).
T5 sequence: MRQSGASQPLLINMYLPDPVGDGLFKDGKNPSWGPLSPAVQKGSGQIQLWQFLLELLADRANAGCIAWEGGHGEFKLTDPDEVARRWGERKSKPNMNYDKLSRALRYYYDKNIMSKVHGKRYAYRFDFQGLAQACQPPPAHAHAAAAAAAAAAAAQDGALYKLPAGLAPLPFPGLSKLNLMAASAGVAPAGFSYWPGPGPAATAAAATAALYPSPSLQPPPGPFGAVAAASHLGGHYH
The method, boiled down:
as §1

Another assay concerns the target ETV5 (Homo sapiens, UniProt P41161 1-510). In short, it runs like this: as §1
The target in a further assay is ELF4 (Homo sapiens, UniProt Q99607 1-663). The method, boiled down:
as §1

The target in a further assay is T6, ELK4 (Homo sapiens, UniProt P28324-2 1-405).
T6 sequence: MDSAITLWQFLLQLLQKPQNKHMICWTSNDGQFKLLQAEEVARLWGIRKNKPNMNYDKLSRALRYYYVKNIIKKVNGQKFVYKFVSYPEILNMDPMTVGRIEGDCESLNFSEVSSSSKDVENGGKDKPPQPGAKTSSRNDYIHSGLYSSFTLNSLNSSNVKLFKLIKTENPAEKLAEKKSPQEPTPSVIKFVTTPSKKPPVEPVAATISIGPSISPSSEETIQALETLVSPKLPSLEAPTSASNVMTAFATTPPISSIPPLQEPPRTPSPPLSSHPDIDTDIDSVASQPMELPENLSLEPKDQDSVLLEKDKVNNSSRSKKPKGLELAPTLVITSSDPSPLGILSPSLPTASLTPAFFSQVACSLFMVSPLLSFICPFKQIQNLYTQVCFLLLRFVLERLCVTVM
In short, it runs like this:
as §1

A further assay deals with T7, ETV2 (Homo sapiens, UniProt O00321 1-342).
T7 sequence: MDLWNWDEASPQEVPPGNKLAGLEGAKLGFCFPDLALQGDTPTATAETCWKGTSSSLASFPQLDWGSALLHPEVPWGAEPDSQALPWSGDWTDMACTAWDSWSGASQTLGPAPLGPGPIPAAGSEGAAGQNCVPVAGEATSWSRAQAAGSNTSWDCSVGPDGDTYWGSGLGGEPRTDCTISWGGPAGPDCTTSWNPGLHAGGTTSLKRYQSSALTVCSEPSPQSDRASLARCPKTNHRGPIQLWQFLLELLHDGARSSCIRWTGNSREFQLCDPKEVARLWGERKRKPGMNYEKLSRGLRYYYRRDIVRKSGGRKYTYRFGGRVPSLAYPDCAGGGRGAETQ
In short, it runs like this: as §1

In the next assay the target is ETV1 (Homo sapiens, UniProt P50549 1-477). The method, boiled down:
as §1

The target of another assay is T8, ERF (Homo sapiens, UniProt P50548 1-548).
T8 sequence: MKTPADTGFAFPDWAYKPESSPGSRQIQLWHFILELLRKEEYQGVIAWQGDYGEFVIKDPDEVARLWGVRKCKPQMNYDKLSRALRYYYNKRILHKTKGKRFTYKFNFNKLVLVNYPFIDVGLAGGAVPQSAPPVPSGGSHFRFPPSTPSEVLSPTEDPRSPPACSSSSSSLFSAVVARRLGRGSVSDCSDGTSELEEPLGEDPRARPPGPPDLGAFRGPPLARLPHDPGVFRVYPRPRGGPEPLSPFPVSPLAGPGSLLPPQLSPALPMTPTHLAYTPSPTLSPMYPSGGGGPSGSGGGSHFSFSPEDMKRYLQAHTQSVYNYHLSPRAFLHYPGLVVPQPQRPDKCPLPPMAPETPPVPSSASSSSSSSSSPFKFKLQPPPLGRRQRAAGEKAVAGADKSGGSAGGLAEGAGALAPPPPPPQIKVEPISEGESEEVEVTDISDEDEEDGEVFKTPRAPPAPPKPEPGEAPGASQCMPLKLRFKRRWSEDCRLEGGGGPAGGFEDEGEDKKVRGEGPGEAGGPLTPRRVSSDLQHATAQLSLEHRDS
The method, boiled down:
as §1

The target of the next assay is T9, ETV3L (Homo sapiens, UniProt Q6ZN32 1-361).
T9 sequence: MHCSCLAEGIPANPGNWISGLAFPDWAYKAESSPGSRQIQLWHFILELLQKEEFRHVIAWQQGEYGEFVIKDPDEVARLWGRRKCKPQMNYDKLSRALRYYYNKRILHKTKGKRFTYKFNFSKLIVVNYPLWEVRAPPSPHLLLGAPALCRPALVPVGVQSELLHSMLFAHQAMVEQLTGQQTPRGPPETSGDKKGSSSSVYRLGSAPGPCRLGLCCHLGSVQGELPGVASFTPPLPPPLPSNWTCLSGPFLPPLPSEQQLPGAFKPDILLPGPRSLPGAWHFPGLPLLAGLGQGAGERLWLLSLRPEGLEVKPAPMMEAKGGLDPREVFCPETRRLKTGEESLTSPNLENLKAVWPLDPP
The method, boiled down: as §1

Another assay deals with T10, ETS2 (Homo sapiens, UniProt P15036 1-469).
T10 sequence: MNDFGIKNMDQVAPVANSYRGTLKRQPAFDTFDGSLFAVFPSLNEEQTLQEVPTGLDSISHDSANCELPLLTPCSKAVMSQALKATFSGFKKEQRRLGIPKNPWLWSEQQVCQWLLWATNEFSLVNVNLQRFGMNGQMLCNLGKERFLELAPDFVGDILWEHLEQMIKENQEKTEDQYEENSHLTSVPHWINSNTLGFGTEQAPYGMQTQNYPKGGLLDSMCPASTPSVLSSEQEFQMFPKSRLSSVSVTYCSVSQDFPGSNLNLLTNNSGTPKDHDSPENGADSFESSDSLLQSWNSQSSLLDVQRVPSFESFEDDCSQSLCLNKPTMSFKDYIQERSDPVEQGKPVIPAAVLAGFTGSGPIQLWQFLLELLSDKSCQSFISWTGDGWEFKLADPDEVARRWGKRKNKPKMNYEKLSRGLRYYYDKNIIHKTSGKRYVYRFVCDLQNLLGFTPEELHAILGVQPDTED
The method, boiled down: as §1

The next assay has as its target T11, ETV7 (Homo sapiens, UniProt Q9Y603 1-341).
T11 sequence: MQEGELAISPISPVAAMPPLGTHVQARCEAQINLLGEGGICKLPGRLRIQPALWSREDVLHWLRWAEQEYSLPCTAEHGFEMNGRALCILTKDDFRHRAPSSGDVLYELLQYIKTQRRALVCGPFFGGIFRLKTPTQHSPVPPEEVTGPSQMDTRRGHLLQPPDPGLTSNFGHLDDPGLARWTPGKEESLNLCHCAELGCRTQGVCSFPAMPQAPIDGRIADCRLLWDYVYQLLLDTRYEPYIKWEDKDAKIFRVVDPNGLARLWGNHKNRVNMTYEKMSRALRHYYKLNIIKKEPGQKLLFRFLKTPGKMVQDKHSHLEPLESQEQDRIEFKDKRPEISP
In short, it runs like this:
as §1

A further assay deals with T12, ETV3 (Homo sapiens, UniProt P41162-2 1-143).
T12 sequence: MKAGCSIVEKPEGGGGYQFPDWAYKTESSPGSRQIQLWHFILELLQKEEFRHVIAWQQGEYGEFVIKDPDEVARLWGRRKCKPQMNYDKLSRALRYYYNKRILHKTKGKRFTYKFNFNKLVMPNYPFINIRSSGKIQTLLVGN
The method, boiled down:
as §1

Another assay deals with ETV6 (Homo sapiens, UniProt P41212 1-452). In short, it runs like this:
as §1

ETV5, sequence (P41161 whole entry): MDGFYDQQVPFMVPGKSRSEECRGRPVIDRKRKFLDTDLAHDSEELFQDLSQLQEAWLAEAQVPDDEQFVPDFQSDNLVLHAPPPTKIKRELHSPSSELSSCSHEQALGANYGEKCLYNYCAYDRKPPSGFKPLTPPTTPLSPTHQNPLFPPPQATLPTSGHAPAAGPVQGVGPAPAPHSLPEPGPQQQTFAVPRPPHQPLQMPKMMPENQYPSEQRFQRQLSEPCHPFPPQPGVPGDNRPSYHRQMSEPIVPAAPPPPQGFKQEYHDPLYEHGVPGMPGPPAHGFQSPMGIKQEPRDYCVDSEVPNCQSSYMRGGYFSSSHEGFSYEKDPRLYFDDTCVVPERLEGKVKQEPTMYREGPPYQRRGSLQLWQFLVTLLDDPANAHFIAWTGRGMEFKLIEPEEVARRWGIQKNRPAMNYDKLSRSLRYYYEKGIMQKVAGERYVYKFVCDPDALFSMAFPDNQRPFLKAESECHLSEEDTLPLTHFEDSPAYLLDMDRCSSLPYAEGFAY
ETV1, sequence (P50549 whole entry): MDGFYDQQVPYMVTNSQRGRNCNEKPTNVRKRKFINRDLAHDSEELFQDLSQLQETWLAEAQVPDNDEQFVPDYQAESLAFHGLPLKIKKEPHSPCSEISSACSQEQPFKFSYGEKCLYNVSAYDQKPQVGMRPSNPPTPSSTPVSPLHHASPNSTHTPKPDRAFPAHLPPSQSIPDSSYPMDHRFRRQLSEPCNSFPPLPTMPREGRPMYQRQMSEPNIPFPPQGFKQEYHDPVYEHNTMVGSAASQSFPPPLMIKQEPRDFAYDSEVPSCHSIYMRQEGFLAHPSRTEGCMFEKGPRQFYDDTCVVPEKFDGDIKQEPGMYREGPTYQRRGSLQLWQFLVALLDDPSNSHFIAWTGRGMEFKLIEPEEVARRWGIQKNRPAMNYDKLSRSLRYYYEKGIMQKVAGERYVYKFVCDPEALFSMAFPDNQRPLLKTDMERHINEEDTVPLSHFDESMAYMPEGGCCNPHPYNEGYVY
ETV6, sequence (P41212 whole entry): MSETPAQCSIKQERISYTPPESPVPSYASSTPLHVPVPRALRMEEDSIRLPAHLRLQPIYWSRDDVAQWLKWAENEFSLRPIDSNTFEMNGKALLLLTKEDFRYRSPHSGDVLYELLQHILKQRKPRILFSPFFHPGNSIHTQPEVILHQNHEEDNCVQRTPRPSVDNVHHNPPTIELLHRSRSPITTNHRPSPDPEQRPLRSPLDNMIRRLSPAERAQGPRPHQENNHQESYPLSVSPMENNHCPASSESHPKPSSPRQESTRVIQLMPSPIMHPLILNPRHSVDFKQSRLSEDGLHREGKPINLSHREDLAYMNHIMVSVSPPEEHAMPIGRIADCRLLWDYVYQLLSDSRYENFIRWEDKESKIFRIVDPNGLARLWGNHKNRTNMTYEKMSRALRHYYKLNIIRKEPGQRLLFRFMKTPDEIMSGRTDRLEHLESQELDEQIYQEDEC
ELF4, sequence (Q99607 whole entry): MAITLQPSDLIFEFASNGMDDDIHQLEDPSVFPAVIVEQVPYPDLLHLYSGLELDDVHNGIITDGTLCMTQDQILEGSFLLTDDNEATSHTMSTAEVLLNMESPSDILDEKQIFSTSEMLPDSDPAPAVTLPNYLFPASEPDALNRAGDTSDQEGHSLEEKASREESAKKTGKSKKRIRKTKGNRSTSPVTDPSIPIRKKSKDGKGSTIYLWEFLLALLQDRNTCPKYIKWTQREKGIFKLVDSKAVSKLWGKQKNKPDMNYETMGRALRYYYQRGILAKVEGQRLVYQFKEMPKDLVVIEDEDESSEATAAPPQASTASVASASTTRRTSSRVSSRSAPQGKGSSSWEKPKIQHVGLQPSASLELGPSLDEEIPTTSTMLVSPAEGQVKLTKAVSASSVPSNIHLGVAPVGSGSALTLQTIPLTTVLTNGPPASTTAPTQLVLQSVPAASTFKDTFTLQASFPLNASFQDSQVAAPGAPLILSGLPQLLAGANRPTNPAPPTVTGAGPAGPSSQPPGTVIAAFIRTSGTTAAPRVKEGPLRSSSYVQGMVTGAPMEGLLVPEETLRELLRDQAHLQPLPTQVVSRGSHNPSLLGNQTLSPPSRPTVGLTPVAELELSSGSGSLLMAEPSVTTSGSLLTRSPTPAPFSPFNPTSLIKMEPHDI
ELF1, sequence (P32519 whole entry): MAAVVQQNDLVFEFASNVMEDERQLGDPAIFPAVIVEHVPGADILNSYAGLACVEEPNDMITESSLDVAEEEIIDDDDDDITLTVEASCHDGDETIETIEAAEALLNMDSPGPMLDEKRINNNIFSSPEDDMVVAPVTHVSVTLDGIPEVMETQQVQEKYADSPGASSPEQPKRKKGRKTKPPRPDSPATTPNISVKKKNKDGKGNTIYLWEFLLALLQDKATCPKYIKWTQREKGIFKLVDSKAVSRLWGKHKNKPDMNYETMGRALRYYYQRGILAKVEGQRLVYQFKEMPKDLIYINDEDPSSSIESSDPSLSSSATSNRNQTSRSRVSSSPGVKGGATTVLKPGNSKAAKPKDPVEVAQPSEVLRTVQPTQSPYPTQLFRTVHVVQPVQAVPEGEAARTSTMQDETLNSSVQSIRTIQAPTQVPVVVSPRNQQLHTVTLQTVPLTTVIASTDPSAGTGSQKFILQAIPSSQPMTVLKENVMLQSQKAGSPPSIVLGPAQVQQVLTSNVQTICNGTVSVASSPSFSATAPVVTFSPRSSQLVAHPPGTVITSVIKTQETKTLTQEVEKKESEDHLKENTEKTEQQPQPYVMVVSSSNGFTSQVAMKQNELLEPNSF

For AAGGGC, the binding signal with ELK1 is 1.02 fold enrichment (6-mer frequency, TF over GST control); in the assay with GABPA, 1.1 fold enrichment (6-mer frequency, TF over GST control); in the assay with ERG, 1.06 fold enrichment (6-mer frequency, TF over GST control); with ELF1, 1.06 fold enrichment (6-mer frequency, TF over GST control); with EHF it was 1.01 fold enrichment (6-mer frequency, TF over GST control); with FEV it was 1.02 fold enrichment (6-mer frequency, TF over GST control). Further, the binding signal was 1.06 fold enrichment (6-mer frequency, TF over GST control) in the assay with ETV5; 1.01 fold enrichment (6-mer frequency, TF over GST control) with ELF4; 1.13 fold enrichment (6-mer frequency, TF over GST control) in the assay with ELK4; 1.06 fold enrichment (6-mer frequency, TF over GST control) with ETV2; 1.05 fold enrichment (6-mer frequency, TF over GST control) in the assay with ETV1; 1.06 fold enrichment (6-mer frequency, TF over GST control) in the assay with ERF. Besides, the binding signal with ETV3L is 1.05 fold enrichment (6-mer frequency, TF over GST control); with ETS2, 1.1 fold enrichment (6-mer frequency, TF over GST control); in the assay with ETV7, 1.05 fold enrichment (6-mer frequency, TF over GST control); with ETV3, 1.07 fold enrichment (6-mer frequency, TF over GST control); with ETV6, 1.04 fold enrichment (6-mer frequency, TF over GST control).

(Values after paper PMC7862700, “An all-to-all approach to the identification of sequence-specific readers for epigenetic DNA modifications on cytosine”.)
